Tests used:
[1] = molecular target: High affinity nerve growth factor receptor (Homo sapiens) (UniProt P04629); conditions: at 1 µM;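 further: each value is the mean percent inhibition of TRKA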
[2] = molecular target: BDNF/NT-3 growth factors receptor (Homo sapiens) (UniProt Q16620); conditions: at 0.1 µM
[3] = molecular target: BDNF/NT-3 growth factors receptor (Homo sapiens) (UniProt Q16620); conditions: at 1 µM
[4] = molecular target: NT-3 growth factor receptor (Homo sapiens) (UniProt Q16288); conditions: at 0.1 µM
[5] = molecular target: NT-3 growth factor receptor (Homo sapiens) (UniProt Q16288); conditions: at 1 µM
[6] = molecular target: T1, Tyrosine-protein kinase TXK (Homo sapiens) (UniProt P42681); conditions: at 0.1 µM
T1 sequence (whole entry): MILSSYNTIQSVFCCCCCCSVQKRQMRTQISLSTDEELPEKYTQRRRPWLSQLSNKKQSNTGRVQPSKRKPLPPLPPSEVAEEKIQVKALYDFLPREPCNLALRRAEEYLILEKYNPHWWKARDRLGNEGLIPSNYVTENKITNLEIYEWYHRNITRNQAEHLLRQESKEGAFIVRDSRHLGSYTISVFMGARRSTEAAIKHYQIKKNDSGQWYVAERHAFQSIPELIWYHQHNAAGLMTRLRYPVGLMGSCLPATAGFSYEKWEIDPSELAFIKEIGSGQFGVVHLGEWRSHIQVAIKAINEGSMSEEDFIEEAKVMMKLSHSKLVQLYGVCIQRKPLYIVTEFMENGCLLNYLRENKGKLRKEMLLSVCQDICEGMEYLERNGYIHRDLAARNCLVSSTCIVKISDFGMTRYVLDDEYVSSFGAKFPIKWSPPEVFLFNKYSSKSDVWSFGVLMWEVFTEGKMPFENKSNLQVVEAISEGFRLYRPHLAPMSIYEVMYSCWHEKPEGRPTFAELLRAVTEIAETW

[7] = molecular target: T1, Tyrosine-protein kinase TXK (Homo sapiens); conditions: at 1 µM
[8] = molecular target: Non-receptor tyrosine-protein kinase TYK2 (Homo sapiens) (UniProt P29597); conditions: at 0.1 µM;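 further: each value is a mean of the inhibition readings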
[9] = molecular target: T2, Dual specificity protein kinase TTK (Homo sapiens) (UniProt P33981); conditions: at 1 µM;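 further: reported figures are mean TTK inhibition at 1 µM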
T2 sequence (whole entry): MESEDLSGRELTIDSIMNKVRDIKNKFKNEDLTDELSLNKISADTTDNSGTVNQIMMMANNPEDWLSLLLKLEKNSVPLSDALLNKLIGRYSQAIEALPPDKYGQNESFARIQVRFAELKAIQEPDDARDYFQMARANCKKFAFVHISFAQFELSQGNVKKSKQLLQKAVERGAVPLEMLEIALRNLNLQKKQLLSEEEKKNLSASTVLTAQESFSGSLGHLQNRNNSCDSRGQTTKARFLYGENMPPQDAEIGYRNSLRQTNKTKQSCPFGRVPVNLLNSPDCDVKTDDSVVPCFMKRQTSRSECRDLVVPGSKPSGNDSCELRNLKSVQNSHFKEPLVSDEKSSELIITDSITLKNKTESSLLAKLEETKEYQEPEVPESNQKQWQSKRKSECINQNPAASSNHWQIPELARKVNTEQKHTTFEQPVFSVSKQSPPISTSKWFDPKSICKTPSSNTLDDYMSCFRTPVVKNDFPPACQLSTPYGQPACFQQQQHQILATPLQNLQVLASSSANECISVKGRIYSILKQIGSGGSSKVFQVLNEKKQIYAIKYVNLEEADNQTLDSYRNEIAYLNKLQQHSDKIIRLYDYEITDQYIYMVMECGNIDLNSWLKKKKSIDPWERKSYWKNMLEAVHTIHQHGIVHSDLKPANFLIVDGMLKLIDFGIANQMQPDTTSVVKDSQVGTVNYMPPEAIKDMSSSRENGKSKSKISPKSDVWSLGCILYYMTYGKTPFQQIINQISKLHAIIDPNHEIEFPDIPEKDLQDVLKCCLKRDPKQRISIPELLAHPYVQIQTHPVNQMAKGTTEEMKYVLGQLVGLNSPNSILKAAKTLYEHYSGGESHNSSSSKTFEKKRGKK

[10] = molecular target: T3, Aurora kinase A (Homo sapiens) (UniProt O14965); conditions: at 0.1 µM
T3 sequence (whole entry): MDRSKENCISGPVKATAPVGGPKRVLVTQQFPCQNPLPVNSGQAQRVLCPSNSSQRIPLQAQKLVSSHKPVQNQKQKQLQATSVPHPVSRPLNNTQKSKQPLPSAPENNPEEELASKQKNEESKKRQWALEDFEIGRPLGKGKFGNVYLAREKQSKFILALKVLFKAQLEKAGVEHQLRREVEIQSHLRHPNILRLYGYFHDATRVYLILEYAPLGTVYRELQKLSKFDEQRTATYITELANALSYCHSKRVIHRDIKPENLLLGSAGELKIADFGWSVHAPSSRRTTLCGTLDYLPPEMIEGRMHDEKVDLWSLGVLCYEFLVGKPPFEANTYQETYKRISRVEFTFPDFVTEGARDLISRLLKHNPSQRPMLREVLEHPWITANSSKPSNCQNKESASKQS

[11] = molecular target: T3, Aurora kinase A (Homo sapiens); conditions: at 1 µM
[12] = molecular target: Aurora kinase B (Homo sapiens) (UniProt Q96GD4); conditions: at 0.1 µM
[13] = molecular target: Aurora kinase B (Homo sapiens) (UniProt Q96GD4); conditions: at 1 µM
[14] = molecular target: T4, Aurora kinase C (Homo sapiens) (UniProt Q9UQB9); conditions: at 0.1 µM
T4 sequence (whole entry): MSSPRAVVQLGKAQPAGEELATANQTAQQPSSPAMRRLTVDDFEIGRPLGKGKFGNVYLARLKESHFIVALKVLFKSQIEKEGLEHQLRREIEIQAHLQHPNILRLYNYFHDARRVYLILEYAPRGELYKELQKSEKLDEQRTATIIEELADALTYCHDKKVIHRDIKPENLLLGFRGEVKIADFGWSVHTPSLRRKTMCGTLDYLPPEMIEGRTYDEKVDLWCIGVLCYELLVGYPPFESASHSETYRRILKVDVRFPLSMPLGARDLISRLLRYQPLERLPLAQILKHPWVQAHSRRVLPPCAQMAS

[15] = molecular target: T4, Aurora kinase C (Homo sapiens); conditions: at 1 µM
[16] = molecular target: Serine/threonine-protein kinase 10 (Homo sapiens) (UniProt O94804); conditions: at 0.1 µM
[17] = molecular target: Serine/threonine-protein kinase 10 (Homo sapiens) (UniProt O94804); conditions: at 1 µM
[18] = molecular target: T5, Mitogen-activated protein kinase kinase kinase kinase 2 (Homo sapiens) (UniProt Q12851); conditions: at 0.1 µM
T5 sequence (whole entry): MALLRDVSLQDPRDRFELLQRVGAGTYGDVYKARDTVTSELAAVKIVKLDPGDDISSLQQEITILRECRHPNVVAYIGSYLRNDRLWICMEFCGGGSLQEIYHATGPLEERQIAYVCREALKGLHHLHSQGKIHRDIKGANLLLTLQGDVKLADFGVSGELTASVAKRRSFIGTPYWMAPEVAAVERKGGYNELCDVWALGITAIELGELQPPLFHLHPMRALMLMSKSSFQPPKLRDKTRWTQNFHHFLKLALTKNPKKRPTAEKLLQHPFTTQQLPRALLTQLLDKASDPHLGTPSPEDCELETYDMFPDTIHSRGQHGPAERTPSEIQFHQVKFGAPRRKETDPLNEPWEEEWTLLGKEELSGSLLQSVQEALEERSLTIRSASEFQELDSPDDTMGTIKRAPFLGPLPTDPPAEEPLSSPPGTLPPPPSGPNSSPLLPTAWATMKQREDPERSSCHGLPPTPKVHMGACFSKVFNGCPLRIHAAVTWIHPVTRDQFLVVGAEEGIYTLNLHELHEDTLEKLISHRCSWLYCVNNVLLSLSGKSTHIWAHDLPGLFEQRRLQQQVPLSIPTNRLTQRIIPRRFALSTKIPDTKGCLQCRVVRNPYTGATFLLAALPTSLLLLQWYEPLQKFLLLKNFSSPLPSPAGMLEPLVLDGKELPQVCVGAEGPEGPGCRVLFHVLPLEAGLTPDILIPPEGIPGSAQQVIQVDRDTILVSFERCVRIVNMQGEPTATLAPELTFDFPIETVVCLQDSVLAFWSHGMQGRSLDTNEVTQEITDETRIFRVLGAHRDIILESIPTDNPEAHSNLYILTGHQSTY

[19] = molecular target: T5, Mitogen-activated protein kinase kinase kinase kinase 2 (Homo sapiens); conditions: at 1 µM
[20] = molecular target: Mitogen-activated protein kinase kinase kinase kinase 4 (Homo sapiens) (UniProt O95819); conditions: at 0.1 µM
Sequence of Mitogen-activated protein kinase kinase kinase kinase 4 (Homo sapiens) (O95819 2-1239 limits assumed): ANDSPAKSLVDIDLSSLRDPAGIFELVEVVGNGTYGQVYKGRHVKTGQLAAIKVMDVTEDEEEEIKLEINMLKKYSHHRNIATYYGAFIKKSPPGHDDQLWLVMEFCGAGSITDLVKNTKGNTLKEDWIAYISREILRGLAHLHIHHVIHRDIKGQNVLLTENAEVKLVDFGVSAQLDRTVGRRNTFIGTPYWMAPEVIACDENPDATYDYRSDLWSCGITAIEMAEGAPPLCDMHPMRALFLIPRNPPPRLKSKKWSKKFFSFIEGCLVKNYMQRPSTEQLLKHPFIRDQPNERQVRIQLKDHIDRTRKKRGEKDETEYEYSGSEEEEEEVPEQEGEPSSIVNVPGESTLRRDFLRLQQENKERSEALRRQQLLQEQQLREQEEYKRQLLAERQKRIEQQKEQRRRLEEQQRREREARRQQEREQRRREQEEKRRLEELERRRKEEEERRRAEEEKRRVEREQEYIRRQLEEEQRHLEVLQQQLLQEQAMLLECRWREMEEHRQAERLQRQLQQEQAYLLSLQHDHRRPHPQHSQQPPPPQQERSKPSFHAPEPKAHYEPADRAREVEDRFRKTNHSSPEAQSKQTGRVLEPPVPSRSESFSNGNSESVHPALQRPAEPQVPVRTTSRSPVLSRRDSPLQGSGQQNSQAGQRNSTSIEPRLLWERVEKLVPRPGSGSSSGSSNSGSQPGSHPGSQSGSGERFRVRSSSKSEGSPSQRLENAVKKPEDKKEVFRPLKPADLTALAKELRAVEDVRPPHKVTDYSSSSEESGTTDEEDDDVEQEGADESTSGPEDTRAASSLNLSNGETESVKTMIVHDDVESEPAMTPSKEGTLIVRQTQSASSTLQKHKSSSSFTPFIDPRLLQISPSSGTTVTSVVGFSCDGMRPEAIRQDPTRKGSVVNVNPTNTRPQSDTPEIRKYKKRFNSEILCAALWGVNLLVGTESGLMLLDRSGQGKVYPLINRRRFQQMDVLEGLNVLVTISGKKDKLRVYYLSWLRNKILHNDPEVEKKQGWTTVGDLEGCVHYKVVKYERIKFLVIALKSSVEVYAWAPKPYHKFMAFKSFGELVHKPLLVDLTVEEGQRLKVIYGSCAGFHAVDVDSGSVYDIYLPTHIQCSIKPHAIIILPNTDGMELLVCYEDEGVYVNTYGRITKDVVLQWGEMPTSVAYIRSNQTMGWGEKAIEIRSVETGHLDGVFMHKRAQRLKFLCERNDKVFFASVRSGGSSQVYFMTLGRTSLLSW

Sequence of NT-3 growth factor receptor (Homo sapiens) (Q16288 32-839 limits assumed): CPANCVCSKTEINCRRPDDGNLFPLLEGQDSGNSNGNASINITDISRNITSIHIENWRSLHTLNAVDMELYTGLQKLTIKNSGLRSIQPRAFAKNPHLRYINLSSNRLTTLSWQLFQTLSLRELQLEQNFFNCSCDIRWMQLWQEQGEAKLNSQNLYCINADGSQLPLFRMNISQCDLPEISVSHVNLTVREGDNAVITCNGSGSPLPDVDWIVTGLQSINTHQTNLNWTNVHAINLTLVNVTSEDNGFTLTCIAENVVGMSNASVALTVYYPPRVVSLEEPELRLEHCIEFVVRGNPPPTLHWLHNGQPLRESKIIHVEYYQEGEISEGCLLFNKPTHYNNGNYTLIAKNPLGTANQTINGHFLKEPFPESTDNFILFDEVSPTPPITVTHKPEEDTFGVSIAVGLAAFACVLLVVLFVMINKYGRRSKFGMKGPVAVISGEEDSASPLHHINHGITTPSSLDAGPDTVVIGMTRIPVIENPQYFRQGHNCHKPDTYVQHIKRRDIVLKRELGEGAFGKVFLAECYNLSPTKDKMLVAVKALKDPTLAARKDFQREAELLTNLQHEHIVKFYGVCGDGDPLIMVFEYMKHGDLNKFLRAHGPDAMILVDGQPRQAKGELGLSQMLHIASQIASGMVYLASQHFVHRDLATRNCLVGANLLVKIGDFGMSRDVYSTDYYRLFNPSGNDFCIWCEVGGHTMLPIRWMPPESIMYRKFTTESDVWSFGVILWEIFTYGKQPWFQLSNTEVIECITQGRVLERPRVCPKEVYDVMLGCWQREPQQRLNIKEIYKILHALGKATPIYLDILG
Sequence of BDNF/NT-3 growth factors receptor (Homo sapiens) (Q16620 32-822 limits assumed): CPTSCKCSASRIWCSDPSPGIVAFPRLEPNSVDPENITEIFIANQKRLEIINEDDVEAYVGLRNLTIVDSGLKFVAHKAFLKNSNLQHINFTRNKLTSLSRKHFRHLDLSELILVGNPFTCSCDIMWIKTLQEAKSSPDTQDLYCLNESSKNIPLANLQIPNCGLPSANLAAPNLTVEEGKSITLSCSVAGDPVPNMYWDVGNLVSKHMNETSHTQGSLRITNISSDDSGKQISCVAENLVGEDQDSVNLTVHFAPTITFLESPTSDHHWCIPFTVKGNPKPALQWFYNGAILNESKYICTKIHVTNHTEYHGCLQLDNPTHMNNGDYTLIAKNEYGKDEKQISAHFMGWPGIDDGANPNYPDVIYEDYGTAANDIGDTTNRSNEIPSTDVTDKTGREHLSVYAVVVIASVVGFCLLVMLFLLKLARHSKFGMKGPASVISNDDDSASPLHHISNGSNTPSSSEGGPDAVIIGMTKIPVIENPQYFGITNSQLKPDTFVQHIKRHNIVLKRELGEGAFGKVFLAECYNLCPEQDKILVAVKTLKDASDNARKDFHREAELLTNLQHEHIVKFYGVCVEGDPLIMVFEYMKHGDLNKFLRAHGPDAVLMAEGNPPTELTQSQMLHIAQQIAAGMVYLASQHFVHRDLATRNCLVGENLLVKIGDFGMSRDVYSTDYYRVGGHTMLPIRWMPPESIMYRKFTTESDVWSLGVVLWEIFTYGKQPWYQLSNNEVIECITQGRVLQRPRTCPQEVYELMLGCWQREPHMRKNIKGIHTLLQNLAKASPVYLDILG
Sequence of Serine/threonine-protein kinase 10 (Homo sapiens) (O94804 whole entry, looked up): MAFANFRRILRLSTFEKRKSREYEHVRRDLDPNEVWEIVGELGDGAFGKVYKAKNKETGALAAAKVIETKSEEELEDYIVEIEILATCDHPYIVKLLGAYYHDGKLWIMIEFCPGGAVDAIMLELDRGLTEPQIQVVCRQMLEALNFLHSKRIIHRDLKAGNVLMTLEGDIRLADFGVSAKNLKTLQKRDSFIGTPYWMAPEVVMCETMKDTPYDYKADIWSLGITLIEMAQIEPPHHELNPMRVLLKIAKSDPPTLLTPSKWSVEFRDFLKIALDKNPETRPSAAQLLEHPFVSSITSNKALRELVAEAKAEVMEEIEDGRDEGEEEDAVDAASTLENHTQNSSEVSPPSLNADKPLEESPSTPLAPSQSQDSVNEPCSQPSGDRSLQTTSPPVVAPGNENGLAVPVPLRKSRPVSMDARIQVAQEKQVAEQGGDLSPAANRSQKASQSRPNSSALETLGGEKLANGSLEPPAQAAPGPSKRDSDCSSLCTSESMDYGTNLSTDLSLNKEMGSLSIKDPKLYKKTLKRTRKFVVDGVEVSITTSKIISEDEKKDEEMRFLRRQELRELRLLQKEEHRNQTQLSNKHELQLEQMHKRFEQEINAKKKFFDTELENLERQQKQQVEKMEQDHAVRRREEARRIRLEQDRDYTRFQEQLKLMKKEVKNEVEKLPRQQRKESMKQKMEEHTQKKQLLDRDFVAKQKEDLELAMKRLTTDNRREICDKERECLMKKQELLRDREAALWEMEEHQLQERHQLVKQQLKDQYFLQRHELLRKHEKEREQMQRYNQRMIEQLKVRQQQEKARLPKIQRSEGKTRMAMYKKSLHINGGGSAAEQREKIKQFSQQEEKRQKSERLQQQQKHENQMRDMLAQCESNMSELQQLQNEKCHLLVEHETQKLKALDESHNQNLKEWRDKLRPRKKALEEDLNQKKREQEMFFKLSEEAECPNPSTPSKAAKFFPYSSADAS
Sequence of Aurora kinase B (Homo sapiens) (Q96GD4 whole entry): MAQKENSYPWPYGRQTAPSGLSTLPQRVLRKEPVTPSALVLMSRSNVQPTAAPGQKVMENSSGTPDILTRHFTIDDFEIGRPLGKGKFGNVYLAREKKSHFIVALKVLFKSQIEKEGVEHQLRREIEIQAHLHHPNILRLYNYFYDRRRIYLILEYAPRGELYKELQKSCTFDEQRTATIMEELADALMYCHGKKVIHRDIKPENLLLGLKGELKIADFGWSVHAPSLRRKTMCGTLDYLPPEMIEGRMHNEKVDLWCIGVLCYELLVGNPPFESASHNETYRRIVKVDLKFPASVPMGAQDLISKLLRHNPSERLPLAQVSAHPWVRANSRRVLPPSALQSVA
Sequence of High affinity nerve growth factor receptor (Homo sapiens) (P04629 33-796 limits assumed): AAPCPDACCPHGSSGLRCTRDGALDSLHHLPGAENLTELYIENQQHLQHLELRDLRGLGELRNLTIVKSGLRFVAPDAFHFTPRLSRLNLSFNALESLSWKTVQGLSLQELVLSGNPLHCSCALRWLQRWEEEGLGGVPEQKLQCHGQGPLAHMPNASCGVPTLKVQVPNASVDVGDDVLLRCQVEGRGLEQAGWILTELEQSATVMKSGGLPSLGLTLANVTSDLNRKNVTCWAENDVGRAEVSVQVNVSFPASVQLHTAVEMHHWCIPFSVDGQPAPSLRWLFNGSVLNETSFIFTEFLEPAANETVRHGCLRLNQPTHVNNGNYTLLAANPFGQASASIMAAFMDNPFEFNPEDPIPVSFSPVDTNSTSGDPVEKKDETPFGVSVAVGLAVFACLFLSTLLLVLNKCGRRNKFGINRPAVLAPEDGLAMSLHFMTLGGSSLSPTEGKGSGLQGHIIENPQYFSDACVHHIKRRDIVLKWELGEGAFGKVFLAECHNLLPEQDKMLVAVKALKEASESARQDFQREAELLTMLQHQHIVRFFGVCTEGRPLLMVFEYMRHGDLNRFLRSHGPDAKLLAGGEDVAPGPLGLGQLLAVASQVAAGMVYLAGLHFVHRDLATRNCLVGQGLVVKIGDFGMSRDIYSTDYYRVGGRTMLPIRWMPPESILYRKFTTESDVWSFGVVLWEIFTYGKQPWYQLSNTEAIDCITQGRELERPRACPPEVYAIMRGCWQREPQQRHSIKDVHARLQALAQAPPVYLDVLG

| SMILES | inhibition [1] [%] | inhibition [2] [%] | inhibition [3] [%] | inhibition [4] [%] | inhibition [5] [%] | inhibition [6] [%] | inhibition [7] [%] | inhibition [8] [%] | inhibition [9] [%] | inhibition [10] [%] | inhibition [11] [%] | inhibition [12] [%] | inhibition [13] [%] | inhibition [14] [%] | inhibition [15] [%] | inhibition [16] [%] | inhibition [17] [%] | inhibition [18] [%] | inhibition [19] [%] | inhibition [20] [%] |
| --- | --- | --- | --- | --- | --- | --- | --- | --- | --- | --- | --- | --- | --- | --- | --- | --- | --- | --- | --- | --- |
| Cc1ccc2c(-c3ccnc(Nc4cccc(C(F)(F)F)c4)n3)c(-c3ccccc3)nn2n1 | 7.09 | 4.09 | 5.15 | 2.41 | 5.05 | 6.16 | 17.2 | -1.28 | 10.6 | 1.82 | 6.06 | 5.03 | 7.6 | 3.89 | 9.67 | 8.49 | 11.5 | -0.05 | 9.38 | 7.07 |
| Cc1cc(-c2ccccn2)cc(C)c1/C=C/c1cncc(-c2nn[nH]n2)c1 | 10 | 3.94 | 4.13 | 1.49 | 2.54 | 2.93 | 4.47 | -2.23 | 9.95 | 1.9 | 5.71 | 2.09 | 7.42 | 4.2 | 19.6 | 6.35 | 13.7 | -1.16 | 3.53 | 2.48 |
| NS(=O)(=O)c1cccc(-c2cc3ccncc3cc2OCc2ccccc2)c1 | 5.54 | 2.94 | 6.23 | 1.81 | 6.72 | 4.1 | 10.2 | -2.99 | 11.2 | 3.18 | 16.9 | 7.33 | 17.9 | 8.37 | 12.4 | 8.31 | 10.8 | 3.01 | 10.2 | 7.44 |
| CN(C)C(=O)O[C@@H]1CN[C@@H](C#Cc2cc3ncnc(Nc4ccc(OCc5cccc(F)c5)c(Cl)c4)c3s2)C1 | -4.24 | -0.65 | -0.85 | 2.82 | 0.46 | 2.85 | 5.35 | 1.84 | 4.98 | 1.79 | 8.44 | 2.09 | 5.86 | 0.89 | 14 | 1.67 | 6.26 | 0.47 | 2.35 | 2.96 |
| COc1cc2ncnc(Nc3ccc(C)c(O)c3)c2cc1OC | 2.17 | 3.65 | 6.25 | 1.67 | 7.05 | 8.65 | 29.5 | -5.98 | 7.27 | 2.56 | 7.23 | 4.5 | 8.54 | 1.17 | 4.32 | 21.1 | 70.1 | 2.26 | 5.63 | 7.16 |
| CS(=O)(=O)CCNCc1nc(-c2ccc3ncnc(Nc4ccc(OCc5cccc(C(F)(F)F)c5)cc4)c3c2)cs1 | 5.08 | 2.33 | 12.1 | 1.39 | 7.81 | 6.88 | 5.83 | -3.62 | 2.16 | 3.8 | 2.26 | 4.85 | 6.3 | 5.42 | 5.59 | 6.68 | 10 | -0.19 | 3.96 | 1.73 |
| O=C(Nc1ccc(Oc2ccc3[nH]c(NC(=O)c4ccco4)nc3c2)cc1)Nc1cc(C(F)(F)F)ccc1F | 85.5 | 27.8 | 73.9 | 30.8 | 89.6 | -1.98 | -1.15 | 1.41 | 13.6 | -1.76 | 15.1 | 5.43 | 38.8 | 8.04 | 82.4 | 35.6 | 76.7 | 2.98 | 28.9 | 0.47 |
